# Measurements: PubChem BioAssay AID463173 (ICCB-Longwood Screening Facility, Harvard Medical School, 2010)
# The whole screen tested about 52,000 compounds, of which about 4,300 (8.3%) were called active. This is one part of a sample in which actives are shown more often than they occur. Unmarked numbers belong to inactive results. No stated cut-off is given here; in the data, active means survival mostly below about 52% (no sharp cut-off); inactive means mostly above about 56%.
# System: DeltatarO mutant
# Assay: growth inhibition of S. aureus wild type versus tarO mutant, primary screen, teichoic acid synthesis inhibitors, RN4220, OD600 (AID 463173)
# Conditions: OD600, 18 h, active compounds read low, screened at 18.75 µg/mL (by protocol)
row,Compound,survival
1,CCCc1nn2c(=O)cc(COC(=O)c3cccc(NC(=O)c4ccc(OCC)cc4)c3)nc2s1,0% (active)
2,Cc1ccc(NC(=O)CSc2nc3c(c(=O)[nH]2)CN(Cc2ccccc2)CC3)cc1Cl,70%
3,CC1CCN(S(=O)(=O)c2ccc3c(c2)N(CC(=O)NC(C)C)C(=O)CO3)CC1,76%
4,CC(=O)c1cccc(Nc2ncnc3c2cnn3-c2cccc(Cl)c2)c1,102%
5,Cc1ccc(NC(=O)C2CCN(C(=O)c3sc4nc[nH]c(=O)c4c3C)CC2)cc1F,89%
6,CC1Oc2ccccc2N(CC(=O)NCc2ccccc2)C1=O (stereo not drawn),92%
7,Cn1nnnc1SCC(=O)N1CCCc2ccccc21,81%
8,CC(C)c1ccc(NC(=O)Cn2cc(S(=O)(=O)Cc3cccc(Cl)c3)c3ccccc32)cc1,76%
9,COc1cc(Cl)c(C)cc1NC(=O)CC(c1ccc(F)cc1)N1Cc2ccccc2C1=O (stereo not drawn),0% (active)
10,CC(CNC(=O)c1ccc2nc(Cc3ccccc3)oc2c1)c1ccccc1 (stereo not drawn),70%
11,Cc1ccc(-c2nc3ccccc3[nH]2)cc1NC(=O)COc1cccc(C)c1C,43%
12,Cc1ccc(NC(=O)Cn2nnc(-c3nc(-c4ccncc4)no3)c2N)c(C)c1,92%
13,COc1ccc(C(=O)c2cnc3ccc(C)cc3c2S(=O)(=O)c2ccccc2)cc1,69%
14,CC(=O)c1cccc(NC(=O)c2cc3nc(-c4ccc(Br)cc4)cc(C(F)(F)F)n3n2)c1,49%
15,CC1(C)CC(=O)C=C(NCC(O)c2ccccc2)C1 (stereo not drawn),102%
16,Cc1ccc(NC(=O)c2cc(S(=O)(=O)NCCC3=CCCCC3)ccc2F)cc1C,20% (active)
17,COc1ccc(OC(=O)c2cc(-c3ccc4c(c3)OCCO4)on2)cc1,101%
18,COc1ccc(N2CCN(C(=O)c3cc4c(s3)-c3ccccc3OC4)CC2)cc1,114%
19,CC(C)COc1ccc(C(=O)Nc2cc(-c3ccccc3)no2)cc1,85%
20,Cn1c(CNC(=O)CSc2n[nH]c(-c3ccccc3)n2)nc2ccccc21,89%
21,COc1ccc(OC)c(C2C(C(=O)Nc3ccc(C)cc3C)=C(C)Nc3c(C(=O)Nc4ccc(F)cc4)cnn32)c1 (stereo not drawn),96%

row,Compound,survival
1,COc1cccc(C(=O)N2CC(C)OC(C)C2)c1 (stereo not drawn),65%
2,Cc1cc(C)c2c(-n3cccc3)c(C(=O)NCc3cccc(F)c3)sc2n1,66%
3,Cc1ccccc1Cn1c(C(=O)O)c(CNCc2cccc(F)c2)c2ccccc21,52% (active)
4,COc1cccc(-c2nc(SCC(=O)Nc3ccc4c(c3)OCO4)c(-c3ccccc3)[nH]2)c1,31% (active)
5,Cc1cccc(CNS(=O)(=O)c2csc(C(N)=O)c2)c1,76%
6,COc1ccc(CNC(=O)CN(c2ccccc2)S(=O)(=O)N(C)C)cc1,145%
7,CCOc1ccc(OCC)c(Nc2nc3ccc(Cl)cc3n3cnnc23)c1,65%
8,CCCNC(=O)C1CCN(C(=O)N2CC(C)Oc3ccccc32)CC1 (stereo not drawn),65%
9,CCOC(=O)c1cccc(NC(=O)NCc2ccc3c(c2)CCN3C(=O)c2ccccc2)c1,116%
10,COc1ccc(CNC(=O)CCCn2ccc3cc(S(=O)(=O)N4CCCC4)ccc32)cc1,101%
11,COc1ccccc1NC(=O)C1=C(C)Nc2ncnn2C1c1cccn1C (stereo not drawn),8% (active)
12,COc1ccc(-c2cc(C(F)(F)F)n3nc(C(=O)Nc4cc(C(F)(F)F)ccc4Cl)cc3n2)cc1OC,152%
13,COc1ccc(-c2noc(CSc3nnc(-c4ccncc4)n3-c3ccc(OC)cc3)n2)cc1,92%
14,Cc1c(Cl)cccc1Nc1nn2c(=O)c3ccc(C(=O)NCCc4ccccc4)cc3nc2s1,98%
15,COc1ccc(-c2nnc(SCC(=O)Nc3cccc(C(F)(F)F)c3)nc2-c2ccc(OC)cc2)cc1,87%
16,Cc1nnc(NC(=O)CSc2nccn2Cc2ccc(F)cc2)s1,0% (active)
17,CC(=O)c1cccc(NC(=O)c2ccc3nc(Cc4ccccc4)oc3c2)c1,63%
18,COc1ccc(Cn2c(SC)nc3ccccc32)cc1,97%
19,CS(=O)(=O)N(Cc1ccccc1)c1ccc(C(=O)Nc2ccc(Cl)cc2)cc1,145%
20,N=c1n(CCO)c2ccccc2n1CCOc1ccc(F)cc1,40% (active)
21,O=C(NCC(c1ccccc1)c1ccccc1)c1nn(-c2ccccc2F)nc1CO,104%

row,Compound,survival
1,Cc1nc(-c2ccc(S(=O)(=O)Nc3ccc(OC(F)(F)F)cc3)cc2)co1,78%
2,Cc1ccc(NC(=O)CSc2nc3n[nH]c(C)c3c(=N)n2-c2ccccc2C)cc1C,77%
3,Nc1ccc(N2CCOCC2)cc1C(F)(F)F,80%
4,Cc1ccc(Cl)cc1-n1c(=O)c2sc3ccccc3c2n(CC(=O)NC2CCCC2)c1=O,13% (active)
5,CCOc1ccc2c(c1)c(=O)c(S(=O)(=O)c1ccc(C)cc1)cn2CC(=O)Nc1ccc(C)cc1,66%
6,Cc1cccc(C(=O)Nc2ccc3oc(-c4cccc5c(Br)cccc45)nc3c2)c1,67%
7,COc1ccc(-c2nnn3c2nc(N2CCCC(C)C2)c2ccccc23)cc1 (stereo not drawn),-3% (active)
8,COc1ccc2c(c1)CCc1c(C(=O)Nc3ccccc3C(F)(F)F)noc1-2,143%
9,Cc1ccc(NC(=O)c2cccc(NC(=O)N3CCSc4ncccc43)c2)cc1Cl,88%
10,CC(C)(C)c1ccc(-c2nc(SCC(=O)Nc3ccc(Cl)cc3)[nH]c(=O)c2C#N)cc1,-2% (active)
11,COc1ccc(CCNC(=O)c2cc(-c3ccc(C)c(C)c3)nc3ccccc23)cc1OC,120%
12,Cc1ccc(NC(=O)N(Cc2cn(C)c3ccccc23)C2CCCCC2)cc1C,-13% (active)
13,CCC1(C)CC(=O)c2c(ccc3oc(C(=O)NCc4ccccc4)c(C)c23)O1 (stereo not drawn),44% (active)
14,O=C(COc1ccccc1)Nc1ccccc1C(=O)OCc1cc(=O)n2nc(C3CC3)sc2n1,89%
15,O=C(c1ccc(F)cc1)n1nc(-c2ccccc2)nc1NCc1ccco1,18% (active)
16,O=C(CSc1nnc2scc(-c3ccccc3)n12)Nc1ccc(Cl)cc1,56%
17,CCNC(=O)C1CCN(S(=O)(=O)c2ccc3c(c2)CCCN3C(C)=O)CC1,99%
18,N#Cc1c(C(F)(F)F)cc(-c2cccs2)nc1SCc1ccc(F)cc1,125%
19,Cc1ccc(NC(=O)CN2C(=O)COc3ccc(S(=O)(=O)N4CCCCCC4)cc32)cc1Cl,67%
20,COc1cc(NC(=O)Nc2cccc(-c3noc(C)n3)c2)cc(OC)c1OC,128%
21,COc1cccc(C(=O)Nc2nnc(S(=O)(=O)N3CCCc4ccccc43)s2)c1,18% (active)
